According to PubChem BioAssay AID2288 (National Center for Advancing Translational Sciences (NCATS), 2010):
Hit rate of the full screen: of about 340,000 compounds, fewer than 10 were called active. Another 2% or so got no clear call; they are omitted. Calls come from the whole dose curve; as a rule, active = well fitted curve in the direction sought with a large enough effect; inconclusive = small, poorly fitted or top-dose-only effect, or another doubt; inactive = no such curve, though single readings can be large or run the other way. Not all results are given here.

assay: qHTS Assay for Modulators of miRNAs and/orActivators of miR-21; conditions: HeLa miR-21 FLuc reporter, luciferase, 48 h; series mostly up to 38.3 µM; activity change, positive = activation: at the top concentration;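 note: % of control where 0% means no effect; miR-21 action dims this reporter so a rising signal means less miR-21 action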
Excerpt: MLSCN Grant: 1 R21 NS059478-01 Assay Provider: Qihong Huang, The Wistar Institute NCGC Assay Overview: MicroRNAs (miRNAs) are endogenously encoded small (~20-25 nucleotides), nonprotein-coding RNAs that are involved in post-transcriptional repression of target messenger RNAs (mRNAs) (Le and Hannon, 2004). Estimated to be involved in the regulation of 30% of all protein-coding mRNAs (Filipowicz et al., 2008), miRNAs play a significant role in many biological processes including cellular differentiation and tissue development (Ghildiyal and Zamore, 2009).
NCGC Assay Protocol Summary: Reagents: HeLa cells stably expressing firefly luciferase (FLuc) under the control of a CMV promoter (upstream) and a miR-21 binding sequence directly downstream of the gene. These cells endogenously express miR-21. Control compounds used were compound C3 (provided by collaborator), N6-phenyladenosine (MP Biomedicals, 0215379625), and DMSO. Assay Summary: 6uL of HeLa miR-21-FLuc cells in assay buffer (DMEM, Invitrogen #21063-029; 10% FBS, HyClone #SH30071.03) were dispensed at 2000cells/well (3.3 x 10^5 cells/mL) into Greiner solid-white TC-treated 1536-well plates using a Multidrop Combi (Thermo Fisher Scientific). Plates were incubated for one hour at 37 degree Celsius, 95% humidity, 5% CO2. These assay plates were then treated with 23nL of compound or DMSO using a Kalypsys pin tool, which allows for delivery of a 24-point titration of each compound to the assay plate, with a final compound concentration ranging from approximately 40uM to 5pM. Assay plates were then incubated for 48 hours. After incubation, plates were allowed to come to RT for one hour prior to delivery of 3uL of 3X luciferase detection reagent. After a 15 minute incubation to allow for cell lysis, luciferase activity was measured using a ViewLux CCD imager (PerkinElmer), with an average exposure time of 2-12 seconds. Keywords: NIH Roadmap, MLPCN, MLSMR, qHTS, miR-21, microRNA, firefly luciferase, FLuc.

Activity change, positive = activation, inactive:
CCOc1ccc(CCNC(=O)c2ccc3c(c2)sc2nc(-c4ccc(F)cc4)cn23)cc1OCC 1.62%
Cc1cc(NC(=O)c2ccc(-c3ccc(Cl)cc3)o2)cc(-c2nc3ncccc3o2)c1O 2.05%
O=C(CSc1oc(-c2ccco2)nc1S(=O)(=O)c1ccccc1)c1ccc(Cl)cc1 8.21%
COc1cccc(CNC(=O)Cc2csc3nc(-c4ccccc4)cn23)c1 -0.468%
Cc1ccc(NC(=O)c2ccc(CN3CC(=O)N4CCCCC4C3=O)cc2)c(Cl)c1 (stereo not given) 1.68%
O=C(Cn1ncn2nc(-c3cccs3)cc2c1=O)NCc1cccc(Br)c1 -2.62%
Cc1ccc(C)c(OCC(=O)Nc2sc3c(c2C#N)CCCC3)c1C -1.24%
COc1cccc(N2CCN(S(=O)(=O)c3cc(Br)cc4c3N(C(=O)C3CC3)CC4)CC2)c1 -0.588%
CCNS(=O)(=O)c1cc(-c2nnc(Nc3cccc(C(F)(F)F)c3)c3ccccc23)ccc1C -0.871%
Cc1nn(-c2ccc(N3CCCCC3)nn2)c(C)c1CCC(=O)NCc1ccccc1F 18.3%
CCOc1ccc(N(CC)C(=O)c2cc3c(=O)oc4ccccc4c3s2)cc1 -10.1%
CCCN(CCC)S(=O)(=O)c1ccc(C(=O)Nc2sc3c(c2C(=O)OC)CCN(CC)C3)cc1 22.1%
COC(=O)c1ccccc1NC(=O)c1cc(-c2ccccc2O)no1 5.97%
COC(=O)CC1Oc2ccccc2-n2cc(-c3ccccc3)nc21 (stereo not given) 12.2%
CCc1cc2c(cc3c(=O)n(CC(=O)N4CCN(c5cc(Cl)ccc5C)CC4)ncn32)s1 0.215%
CCOC(=O)c1ccc(NC(=O)Cn2cc(S(=O)(=O)Cc3ccccc3F)c3ccccc32)cc1 -1.64%
CCOC(=O)c1cnc2c(C)cc(C)cc2c1Nc1ccc(N2CCOCC2)cc1 -4.37%
Cc1cccc(CNC(=O)c2cnc3sc(N4CCCCC4)nn3c2=O)c1 -1.19%
Cc1nn(-c2ccc(N3CCCCC3)nn2)c(C)c1CCC(=O)NCc1ccc(F)cc1 -12.7%
Cc1cccc(-n2ccnc2SCC(=O)Nc2cccc3ccccc23)c1C 5.86%
CCOc1ccc(C(=O)c2cn(Cc3ccccc3OC)c3ccc(F)cc3c2=O)cc1 1.46%
CCOC(=O)c1cccc(NC(=O)c2cc(CN3CCCC3)on2)c1 -64%
O=C(Nc1ccc2nc(SCCOc3ccccc3Cl)sc2c1)c1ccco1 9%
Cc1ccc2c(=O)cc(C(=O)Nc3sc4c(c3C(=O)NCc3cccnc3)CCCC4)oc2c1 1.15%
Cc1ccc(CN2C(=O)SC(Nc3ccccc3)C2=O)cc1 (stereo not given) 2.92%
O=C(CCS(=O)(=O)c1cc(Br)cc2c1N(C(=O)C1CC1)CC2)Nc1ccc(C(F)(F)F)cc1 -1.46%
O=S(=O)(c1ccc(C2CCCCC2)cc1)N1CCN(c2ccc(Cl)c(Cl)c2)CC1 -2.63%
O=C(NCCC1=CCCCC1)c1ccc2c(c1)N(Cc1ccccc1F)C(=O)c1ccccc1S2(=O)=O 5.95%
CN(C)S(=O)(=O)c1ccc(C(=O)N(Cc2cccnc2)c2nc3c(F)cc(F)cc3s2)cc1 -11.5%
CCNC(=O)Cn1nc(C)n2c(cc3c(OC)cccc32)c1=O -0.737%
CCn1cc(C(=O)N2CCN(c3cc(C)ccc3C)CC2)c(=O)c2cc(S(=O)(=O)N(C)C3CCCCC3)ccc21 0.0352%
CCC(=O)N1CCc2cc(CNC(=O)Nc3ccccc3Cl)ccc21 -28.9%
Cc1cc(C)c(NC(=O)c2cc3sc(Cl)cc3n2C)c(C)c1 0.326%
COc1ccc(C(F)(F)F)cc1NC(=O)c1sc2nc(-c3cccs3)ccc2c1N -11.7%
Cc1cc2n(n1)C(c1cc(C(C)(C)C)c(O)cc1O)Nc1ccccc1-2 (stereo not given) 10.5%
CCc1ccc(C2C(C(=O)Nc3ccccc3)=C(C)Nc3c(C(=O)Nc4ccc(C)cc4)cnn32)cc1 (stereo not given) 18.4%
Cc1ccc(C)c(N2C(=O)N(Cc3c(F)cccc3Cl)c3ccccc3S2(=O)=O)c1 19.2%
Clc1cccc(-n2ncc3c(NCCc4ccccc4)ncnc32)c1 -34%
CCOc1ccc(N2CC(C)Cn3c2nc2c3c(=O)n(Cc3c(F)cccc3Cl)c(=O)n2C)cc1 (stereo not given) -3.48%
CCc1cc2c(cc3c(=O)n(CC(=O)N4CCN(c5cc(Cl)ccc5C)CC4)nc(CC)n32)s1 -0.281%
COc1ccc(-n2ccnc(NCCc3ccc(Cl)cc3)c2=O)cc1OC 24.5%
O=C1CCCc2cc(S(=O)(=O)N3CCCC(C(=O)NCc4ccccc4)C3)ccc2N1 (stereo not given) 7.69%
CCOC(=O)c1c(NC(=O)c2cc(CC)on2)sc(C(C)=O)c1C -1.99%
CCOc1ccc(N(CC)C(=O)C2CCN(S(=O)(=O)c3cccc4nonc34)CC2)cc1 0.642%
COc1ccccc1C1C(C(=O)N2CCCCC2)=C(C)Nc2nc3ccccc3n21 (stereo not given) 0.0662%
O=C(Nc1c(-c2ccc(F)cc2)nc2ccccn12)c1cccc(F)c1 -1.07%
O=C(CCn1c(=O)c2sccc2n(Cc2ccc(F)cc2)c1=O)NCc1ccc2c(c1)OCO2 0.239%
COc1cc(OC)cc(-c2nc3nc(C)c(CCC(=O)Nc4ccccc4)c(C)n3n2)c1 -4.08%
Cc1ccccc1-c1nc2scc(CCNC(=O)C(=O)Nc3ccc(F)cc3F)n2n1 0.0996%
Cc1cccc2nc(-c3ccc(Cl)s3)c(Nc3ccc4c(c3)OCCO4)n12 -42.6%
O=C(Cn1c(=O)n(Cc2ccccc2)c(=O)c2sc3ccccc3c21)Nc1ccccc1F -6.8%
COc1ccc(-c2cc(-c3ccccc3)nc3c2COc2ccc(Cl)cc2-3)cc1 -0.778%
Cc1ccc(S(=O)(=O)c2nc(-c3cccs3)oc2N2CCCCC2)cc1 1.01%
Cc1cccc(NC(=O)Cn2cc(S(=O)(=O)Cc3ccccc3Cl)c3ccccc32)c1 7.43%
O=C(NC1CC(=O)N(c2ccc(F)cc2)C1)c1cccs1 (stereo not given) -2.97%
COc1ccc(Cl)cc1S(=O)(=O)N1CCC(c2ccncc2)CC1 12.3%
CC(C)CC(NS(=O)(=O)c1ccc2c(c1)oc(=O)n2C)C(=O)NCc1ccccc1Cl (stereo not given) -0.815%
CCc1ccccc1NC(=O)CSc1nnc(-c2ccccc2)c(-c2ccccc2)n1 13.9%
CCCc1nn2c(=O)cc(COC(=O)c3ccc(NC(=O)COc4ccc(F)cc4)cc3)nc2s1 -7.11%
CCOc1ccccc1CNC(=O)c1ccc2c(c1)nc1n2CCC(C)C1 (stereo not given) -0.912%
COc1ccc2c(c1)C=C(C(=O)NCc1cc(Br)ccc1OC)CO2 4.49%
CC(C)Cn1c(-c2ccc(S(=O)(=O)N3CCOCC3)cc2)csc1=Nc1cc(Cl)ccc1Cl -1.77%
O=C(Cc1ccc(Cl)cc1)NCC(c1cccs1)S(=O)(=O)c1ccc(Cl)cc1 (stereo not given) 14.4%
COc1cc(OC)c(NC(=O)c2cnc(N3CCCC3)nc2C)cc1Cl -8.6%
Cc1ccc(C(=O)COC(=O)C(Cc2c[nH]c3ccccc23)NC(=O)c2ccc(Br)cc2)cc1 (stereo not given) -3.65%
Cc1cc(N2CCN(c3cccc(C(F)(F)F)c3)CC2)n2nc(-c3ccccc3)nc2n1 1.74%
CCCNC(=O)c1ccc(Cn2c(SCC(N)=O)nc3ccccc3c2=O)cc1 -24.5%
Cn1c(=O)c(C(=O)O)nn(-c2ccccc2)c1=O 3.23%
Cc1ccc(OCC(=O)Nc2ccc(OCc3cc(=O)n4c(C)csc4n3)cc2)cc1C -2.25%
COc1cc(OC)c(NC(=O)c2c3c(nn2C)-c2ccccc2SC3)cc1Cl 1.84%
COC(=O)c1ccccc1NC(=O)Cn1c(=O)n(-c2cccc(C(F)(F)F)c2)c(=O)c2c(C)c(C)sc21 0.641%
Brc1ccc2c(c1)NC(c1cccnc1)=NC(c1ccccc1)=N2 -10.5%
CCOC(=O)c1cc(-c2ccccc2)n(CCC(=O)Nc2ccccc2CC)c1C -4.44%
COc1ccccc1-c1nnc(C2CCN(C(=O)c3ccc(Cl)cc3)CC2)o1 -3.37%
CCCCN(C)c1nnc(NC(=O)Nc2ccc(Br)c(C)c2)s1 -3.2%
CCOC(=O)Cn1c(=O)n(C2CCCCC2)c2nc(-c3cccc(OC)c3)nc(C(N)=O)c21 -0.638%
Cc1cc(C)c(NC(=O)CCc2c(C)nc3c(c(C)nn3C(C)(C)C)c2C)c(C)c1 4.5%
O=C(NC1CC(=O)N(c2ccc(F)cc2)C1)c1ccc(S(=O)(=O)N2CCCC2)cc1 (stereo not given) -5.5%
Cc1ccc(-c2nnc(Nc3ccc(OCC(N)=O)cc3)c3ccccc23)cc1S(=O)(=O)NCC1CCCO1 (stereo not given) -3.57%
O=C(c1ccc(Br)cc1)N(Cc1cccs1)c1ccc(F)cc1 15.3%
CC1=C(C(=O)OCC2CCCCC2)C(c2c(F)cccc2Cl)CC(=O)N1 (stereo not given) -3.1%
Cc1ccc(OCCSc2nc(C)c(Cc3ccccc3)c(=O)[nH]2)cc1 -0.304%
CCOc1ccc(-c2cc(C)n3nc(C(=O)Nc4ccc(C)c(C)c4)cc3n2)cc1 -15.3%
Cc1ccc2oc3c(c(=O)c2c1)C(c1ccc(O)cc1)N(Cc1ccc2c(c1)OCO2)C3=O (stereo not given) 0.711%
COc1ccc(-c2cc(C(=O)Nc3sc4c(c3C(N)=O)CCCC4)no2)cc1 -12.6%
COc1cccc(-c2cc(C(=O)Nc3ccc(C)cc3)[nH]n2)c1 -37.4%
CCCCN(CC)CCCNC(=O)c1nn(C)c2c1CSc1ccccc1-2 -4.82%
Cc1ccccc1CNC(=O)c1cccc(NC(=O)c2nsc3ccccc23)c1 -48.8%
COc1cc(NC(=O)c2cc3ccc4cccnc4c3[nH]2)cc(OC)c1OC 1.22%
Cc1nnc(NC(=O)CSc2nc3c([nH]c4ccccc43)c(=O)n2-c2cccc(Cl)c2)s1 -7.48%
Cc1ccc2nc(COc3ccccc3NC(=O)Nc3ccc(F)c(Cl)c3)cc(=O)n2c1 -22.2%
COc1ccc(-c2nc(Cn3c(=O)cc(C)c4c(C)nn(-c5ccccc5)c43)c(C)o2)c(OC)c1 -21%
CCOCCCNC(=O)c1ccc2nc(CCc3ccccc3)oc2c1 -46.9%
CCOc1cc(CNC(=O)c2sc3ncnc(N(C)C4CCCCC4)c3c2C)ccc1OC 20.8%
Cc1ccc(C)c(Cn2c(C(=O)O)c(CNCc3cccs3)c3ccccc32)c1 5.44%
